The text below walks through data of PubChem BioAssay (Tox21).

Results filed as inconclusive are left out. Active and inactive are the calls of the source. Unless noted, calls follow the shape of the dose curve; as a rule, active = well fitted curve in the direction sought with a large enough effect in the repeat runs; inconclusive = weak or mixed curves; inactive = no such curve, though single readings can be large; an effect the other way counts as inactive or inconclusive.

Experiment [1] is described as follows: qHTS assay to identify small molecule antagonists of the glucocorticoid receptor (GR) signaling pathway - cell viability counter screen (AID 720693). Also: nearly all actives have a fitted effect of over 55% in size. Also: potency is read from the fitted curve at half-maximal effect.
Experiment [2] can be described thus: qHTS assay for identifying genotoxic compounds that show differential cytotoxicity against isogenic chicken DT40 cell lines with known DNA damage response pathways - wild type cell line (AID 743012). Also: nearly all actives have a fitted effect of over 60% in size. Also: potency is read from the fitted curve at half-maximal effect. The essentials:
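Viability of DNA repair-proficient chicken DT40 cells was assessed by CellTiter-Glo luminescence following 40 h compound exposure at 37 C/5% CO2.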

Experiment [3] is described as follows: qHTS assay for identifying genotoxic compounds that show differential cytotoxicity against isogenic chicken DT40 cell lines with known DNA damage response pathways - Rev3 mutant cell line (AID 743014). Also: nearly all actives have a fitted effect of over 55% in size. Also: potency is read from the fitted curve at half-maximal effect.
Experiment [4] can be described thus: qHTS assay for identifying genotoxic compounds that show differential cytotoxicity against isogenic chicken DT40 cell lines with known DNA damage response pathways - Rad54/Ku70 mutant cell line (AID 743015). Also: nearly all actives have a fitted effect of over 60% in size. Also: potency is read from the fitted curve at half-maximal effect.
Experiment [5] can be described thus: qHTS assay to identify small molecule antagonists of the androgen receptor (AR) signaling pathway - cell viability counter screen (AID 743033; also: nearly all actives have a fitted effect of over 45% in size; also: potency is read from the fitted curve at half-maximal effect).
In experiment [6] the target is Androgen receptor (Homo sapiens) (UniProt P10275). Kind of experiment: qHTS assay to identify small molecule agonists of the androgen receptor (AR) signaling pathway (AID 743036; active = well fitted activation curve with a large enough effect in the signal ratio in the repeat runs, with a control signal flat, not every such curve was filed as active; the % refers to the signal ratio). The essentials:
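Reporter line: GeneBLAzer AR-UAS-bla-GripTite (HEK293). Steps: plate cells, 4 h rest, add compounds, 16 h at 37C, add LiveBLAzer B/G substrate, 2 h at RT, read fluorescence.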

Experiment [7] shares this target. Kind of experiment: qHTS assay to identify small molecule agonists of the androgen receptor (AR) signaling pathway using the MDA cell line (AID 743040; also: nearly all actives have a fitted effect of over 20% in size; also: potency is read from the fitted curve at half-maximal effect). The essentials:
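Cell-based luciferase reporter: MDA-kb2, MMTV promoter (AR + GR response elements). 16 h compound exposure at 37C; ONE-Glo, 30 min RT, luminescence.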

The nature of experiment [8]: qHTS assay to identify small molecule antagonists of the androgen receptor (AR) signaling pathway using the MDA cell line - cell viability counter screen (AID 743041; also: nearly all actives have a fitted effect of over 45% in size; also: potency is read from the fitted curve at half-maximal effect). The essentials:
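In this qHTS counter assay, fluorescence intensity after CellTiter-Fluor addition indicated viability of MDA-kb2 AR-luc cells given compounds and R1881 for 16 h at 37C.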

The target of experiment [9] is Androgen receptor (Homo sapiens) (UniProt P10275). Kind of experiment: qHTS assay to identify small molecule antagonists of the androgen receptor (AR) signaling pathway using the MDA cell line (AID 743042; also: nearly all actives have a fitted effect of over 55% in size; also: potency is read from the fitted curve at half-maximal effect). The essentials: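 MDA-kb2 cells (human breast carcinoma, stably carrying an MMTV-luciferase reporter responsive to AR and GR) were plated at 3,000 cells/well and preincubated 5 hr at 37C, then given compound plus R1881 agonist for 16 h. ONE-Glo luminescence was read.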

Experiment [10] can be described thus: qHTS assay to identify small molecule antagonists of the thyroid receptor (TR) signaling pathway - cell viability counter screen (AID 743064). Also: nearly all actives have a fitted effect of over 50% in size. Also: potency is read from the fitted curve at half-maximal effect. The essentials: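 Plate GH3.TRE-Luc cells; incubate 4 h at 37 °C; add compound, then T3 to 1 nM final; incubate 23.5 h; add CellTiter-Fluor; incubate 30 min at 37 °C, 5% CO2; read fluorescence.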
Experiment [11] is described as follows: qHTS assay to identify small molecule antagonists of the thyroid receptor (TR) signaling pathway (AID 743065). Also: nearly all actives have a fitted effect of over 55% in size. Also: potency is read from the fitted curve at half-maximal effect. The essentials: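 GH3.TRE-Luc rat pituitary cells carrying two TR response elements driving luciferase were plated for 4 h, given compound plus 1 nM T3 (final), and incubated 23.5 h at 37 C. ONE-Glo luminescence measured reporter inhibition; CellTiter-Fluor fluorescence tracked cytotoxicity.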

Experiment [12] relates to thyroid hormone receptor (rat, GH3 cells). Kind of experiment: qHTS assay to identify small molecule agonists of the thyroid receptor (TR) signaling pathway (AID 743066; calls by dose curve).
Experiment [13] concerns the target Estrogen receptor (Homo sapiens) (UniProt P03372). Kind of experiment: qHTS assay to identify small molecule antagonists of the estrogen receptor alpha (ER-alpha) signaling pathway (AID 743069; active = well fitted curve in the direction sought with a large enough effect in the signal ratio in the repeat runs, not every such curve was filed as active; the % refers to the signal ratio). The essentials: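 A 17beta-estradiol challenge was applied right after compound transfer to ER-alpha-UAS-bla HEK293 cells previously kept in charcoal-stripped serum. Plates stood 18 hr at 37C and 5% CO2; fluorescence was read following 2 hr FRET substrate loading at room temperature.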

The nature of experiment [14]: qHTS assay to identify small molecule antagonists of the estrogen receptor alpha (ER-alpha) signaling pathway - cell viability counter screen (AID 743074; calls by dose curve;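 also: HEK293 cells carrying ER-alpha-UAS-bla reporter stimulated with 17beta-estradiol; nearly all actives have a fitted effect of over 45% in size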; also: potency is read from the fitted curve at half-maximal effect).
For experiment [15], the target named is Estrogen receptor (Homo sapiens) (UniProt P03372). Kind of experiment: qHTS assay to identify small molecule agonists of the estrogen receptor alpha (ER-alpha) signaling pathway (AID 743075; calls by dose curve;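 also: HEK293 GripTite cells with ER-alpha and UAS-driven beta-lactamase reporter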).
Experiment [16] shares this target. Kind of experiment: qHTS assay to identify small molecule agonists of the estrogen receptor alpha (ER-alpha) signaling pathway using the BG1 cell line (AID 743079). Also: nearly all actives have a fitted effect of over 20% in size. Also: potency is read from the fitted curve at half-maximal effect.
The nature of experiment [17]: qHTS assay to identify small molecule antagonists of the estrogen receptor alpha (ER-alpha) signaling pathway using the BG1 cell line (AID 743080; calls by dose curve; also: series mostly up to about 70 µM; nearly all actives have a fitted effect of over 25% in size). The essentials: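 Antagonist mode: compounds in DMSO were pinned onto BG1-Luc-4E2 cells alongside 17beta-estradiol agonist, incubated 21.5 h, and ERE-driven luciferase measured with ONE-Glo. Cytotoxicity was multiplexed using CellTiter-Fluor fluorescence.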

The nature of experiment [18]: qHTS assay to identify small molecule antagonists of the estrogen receptor alpha (ER-alpha) signaling pathway using the BG1 cell line - cell viability counter screen (AID 743081).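 Also: compound given together with 17beta-estradiol as the ER stimulus; series mostly up to about 70 µM; nearly all actives have a fitted effect of over 45% in size.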
Another experiment addresses Aromatase (Homo sapiens) (UniProt P11511). Kind of experiment: qHTS assay to identify aromatase inhibitors (AID 743083). Also: nearly all actives have a fitted effect of over 55% in size. Also: potency is read from the fitted curve at half-maximal effect.

Chain of Estrogen receptor (Homo sapiens) (P03372 whole entry, looked up): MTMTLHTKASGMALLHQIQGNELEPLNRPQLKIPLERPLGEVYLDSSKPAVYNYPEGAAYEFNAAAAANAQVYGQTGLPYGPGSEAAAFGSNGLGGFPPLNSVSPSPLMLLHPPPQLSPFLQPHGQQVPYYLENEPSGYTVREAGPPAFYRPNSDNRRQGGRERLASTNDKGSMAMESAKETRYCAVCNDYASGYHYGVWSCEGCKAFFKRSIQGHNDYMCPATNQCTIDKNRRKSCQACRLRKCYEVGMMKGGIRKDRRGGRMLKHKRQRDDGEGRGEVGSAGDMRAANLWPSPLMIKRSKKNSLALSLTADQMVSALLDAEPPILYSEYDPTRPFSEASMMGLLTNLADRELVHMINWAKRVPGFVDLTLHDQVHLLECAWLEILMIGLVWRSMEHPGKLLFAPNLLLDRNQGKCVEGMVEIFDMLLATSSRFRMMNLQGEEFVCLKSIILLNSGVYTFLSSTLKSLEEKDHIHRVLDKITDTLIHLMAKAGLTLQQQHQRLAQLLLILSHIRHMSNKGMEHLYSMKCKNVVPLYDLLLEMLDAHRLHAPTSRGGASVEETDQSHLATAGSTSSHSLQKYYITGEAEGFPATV
Chain of Androgen receptor (Homo sapiens) (P10275 whole entry, looked up): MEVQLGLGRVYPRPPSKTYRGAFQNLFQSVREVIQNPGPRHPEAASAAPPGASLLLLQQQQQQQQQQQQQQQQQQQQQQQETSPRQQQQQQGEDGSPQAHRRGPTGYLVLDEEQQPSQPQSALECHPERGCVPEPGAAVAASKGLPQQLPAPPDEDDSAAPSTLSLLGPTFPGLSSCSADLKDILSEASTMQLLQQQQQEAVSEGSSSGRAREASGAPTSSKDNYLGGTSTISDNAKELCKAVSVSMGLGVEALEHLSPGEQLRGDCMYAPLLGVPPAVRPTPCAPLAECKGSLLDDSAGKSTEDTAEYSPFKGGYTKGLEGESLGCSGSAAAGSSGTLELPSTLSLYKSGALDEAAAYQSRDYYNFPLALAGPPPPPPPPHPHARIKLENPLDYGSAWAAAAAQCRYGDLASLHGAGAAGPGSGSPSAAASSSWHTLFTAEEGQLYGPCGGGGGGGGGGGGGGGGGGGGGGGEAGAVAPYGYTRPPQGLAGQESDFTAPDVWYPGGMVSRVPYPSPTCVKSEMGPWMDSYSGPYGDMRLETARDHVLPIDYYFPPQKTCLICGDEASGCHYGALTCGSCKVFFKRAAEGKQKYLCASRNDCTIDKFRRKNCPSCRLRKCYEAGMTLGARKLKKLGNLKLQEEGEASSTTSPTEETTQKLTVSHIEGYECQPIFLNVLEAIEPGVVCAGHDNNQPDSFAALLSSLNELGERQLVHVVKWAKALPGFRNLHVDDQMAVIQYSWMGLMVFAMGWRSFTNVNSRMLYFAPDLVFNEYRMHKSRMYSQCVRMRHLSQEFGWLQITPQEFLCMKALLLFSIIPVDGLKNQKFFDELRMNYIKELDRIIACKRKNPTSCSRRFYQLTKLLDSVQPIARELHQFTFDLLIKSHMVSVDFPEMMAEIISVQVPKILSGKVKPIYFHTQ
Chain of Aromatase (Homo sapiens) (P11511 whole entry, looked up): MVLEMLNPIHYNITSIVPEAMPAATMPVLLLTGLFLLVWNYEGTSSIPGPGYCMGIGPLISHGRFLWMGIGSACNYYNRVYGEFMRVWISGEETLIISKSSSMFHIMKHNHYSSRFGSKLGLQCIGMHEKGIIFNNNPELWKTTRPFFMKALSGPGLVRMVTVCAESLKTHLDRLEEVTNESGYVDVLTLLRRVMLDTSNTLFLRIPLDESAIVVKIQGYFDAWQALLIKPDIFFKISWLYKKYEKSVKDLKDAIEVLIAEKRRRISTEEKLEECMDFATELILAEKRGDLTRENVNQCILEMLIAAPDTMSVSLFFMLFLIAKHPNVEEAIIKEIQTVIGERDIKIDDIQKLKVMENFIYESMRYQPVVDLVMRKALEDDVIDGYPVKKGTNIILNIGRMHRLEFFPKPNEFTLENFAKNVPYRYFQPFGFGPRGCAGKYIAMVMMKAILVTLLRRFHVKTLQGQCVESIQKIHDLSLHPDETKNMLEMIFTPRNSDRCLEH

For `CC1=C(/C=C/C(C)=C/C=C/C(C)=C/C=C/C=C(C)/C=C/C=C(C)/C=C/C2=C(C)CCCC2(C)C)C(C)(C)CCC1`, the Potency entry in [1], in experiment [2], in experiment [3], in experiment [4], in experiment [5] and in experiment [6] was “inactive” each time. In addition, the Potency entry in experiment [7], in experiment [8], in experiment [9], in experiment [10], in experiment [11] and in [12] was “inactive” throughout. Also, the Potency result in experiment [13], in experiment [14], in [15], in experiment [16], in experiment [17] and in experiment [18] was “inactive” throughout. Besides, the Potency result with Aromatase (Homo sapiens) was “inactive”.

On to `CCOc1cc(CC(=O)N[C@@H](CC(C)C)c2ccccc2N2CCCCC2)ccc1C(=O)O`, for which the Potency result in experiment [1], in experiment [2], in [3], in experiment [4], in experiment [5] and in [6] was “inactive” each time. The Potency result in experiment [8], in experiment [9], in [10], in experiment [11], in experiment [12] and in [14] was “inactive” in each case. Also, the Potency result in the experiment with Aromatase (Homo sapiens) was “inactive”. The Potency in experiment [7] was 11.4 µM (active).

On to `CC(C)OC(=O)Nc1ccc2nc(-c3cscn3)[nH]c2c1`, for which the Potency entry in [1], in experiment [5], in experiment [7], in experiment [8], in experiment [9] and in [12] was “inactive” throughout. The Potency entry (in [14]; in experiment [15]; with Aromatase (Homo sapiens)) was “inactive” each time. Moreover, the Potency in experiment [2] was 1.68 µM (active); in experiment [3], 1.88 µM (active); in experiment [4] it was 2.37 µM (active); in experiment [11], 3.76 µM (active); in experiment [16], 2.11 µM (active).

Take `COC1=C(OC)C(=O)C(C/C=C(\C)CC/C=C(\C)CC/C=C(\C)CC/C=C(\C)CC/C=C(\C)CC/C=C(\C)CC/C=C(\C)CC/C=C(\C)CC/C=C(\C)CCC=C(C)C)=C(C)C1=O`: the Potency result in experiment [1], in experiment [2], in experiment [3], in experiment [4], in experiment [5] and in [8] was “inactive” throughout. The Potency entry in experiment [10], in experiment [11], in [12], in experiment [13], in experiment [14] and in [15] was “inactive” throughout. The Potency result (in [16]; in experiment [17]; in experiment [18]; in the experiment with Aromatase (Homo sapiens)) was “inactive” each time.

As to `CC(=O)N[C@@H](C=O)[C@H](O)[C@H](O)[C@@H](O)CO`, the Potency result in [1], in [2], in [3], in experiment [4], in experiment [5] and in [8] was “inactive” each time. For the same compound, the Potency entry in [10], in [11], in experiment [12], in experiment [13], in experiment [14] and in experiment [15] was “inactive” in each case. In addition, the Potency result (in experiment [16]; in experiment [17]; in experiment [18]; with Aromatase (Homo sapiens)) was “inactive” in each case.

Turning to `CCN(CC)CCOC[C@H]1O[C@@H](O)[C@H](OCCN(CC)CC)[C@@H](O)[C@@H]1O`, the Potency entry in [1], in experiment [2], in experiment [3], in [4], in experiment [5] and in experiment [8] was “inactive” in each case. Besides, the Potency result in [10], in experiment [11], in experiment [12], in [13], in experiment [14] and in experiment [15] was “inactive” in each case. Also, the Potency result (in [16]; in experiment [17]; in experiment [18]; with Aromatase (Homo sapiens)) was “inactive” each time.

Turning to `C1CCc2nnnn2CC1`, the Potency result in [1], in [2], in experiment [3], in experiment [4], in experiment [5] and in experiment [8] was “inactive” in each case. In addition, the Potency result in experiment [10], in experiment [11], in [12], in [13], in experiment [14] and in [15] was “inactive” throughout. Further, the Potency result in [16], in experiment [17] and in [18] was “inactive” throughout.

Regarding `CN(C[C@@H](CC[N+]12CCC(C3CCCCC3)(CC1)CC2)c1ccc(Cl)c(Cl)c1)C(=O)c1cc(C(F)(F)F)cc(C(F)(F)F)c1`, the Potency is 17.4 µM (active) in experiment [1]; 6.86 µM (active) in experiment [2]; 9.69 µM (active) in [3]; 8.63 µM (active) in [4]; 19.5 µM (active) in experiment [5]; 61.1 µM (active) in [8]. Further, the Potency in experiment [9] was 54.5 µM (active); in [10], 21.7 µM (active); in experiment [11] it was 27.3 µM (active); in [14], 49 µM (active); with Aromatase (Homo sapiens), 61.1 µM (active). In experiment [7], the Potency result was “inactive”.

Consider `NC(N)=NCC1COC2(CCCCC2)O1` (configuration not stated), for which the Potency result in experiment [1], in experiment [2], in [3], in experiment [4], in experiment [5] and in experiment [7] was “inactive” each time. The Potency entry in experiment [8], in experiment [9], in experiment [10], in [11], in experiment [12] and in experiment [14] was “inactive” in each case. For the same compound, the Potency entry (in [18]; with Aromatase (Homo sapiens)) was “inactive” throughout.

For the compound `COc1ccc([C@@H]2CC(=O)c3c(O)cc(O[C@@H]4O[C@H](CO[C@@H]5O[C@@H](C)[C@H](O)[C@@H](O)[C@H]5O)[C@@H](O)[C@H](O)[C@H]4O)cc3O2)cc1O`, the Potency entry in experiment [1], in experiment [2], in experiment [3], in [4], in experiment [5] and in [6] was “inactive” in each case. The Potency entry in experiment [7], in experiment [8], in [9], in experiment [10], in [11] and in experiment [12] was “inactive” each time. For the same compound, the Potency entry (in experiment [13]; in experiment [14]; in [15]; in [16]; in experiment [17]; with Aromatase (Homo sapiens)) was “inactive” throughout.

As to `CC1(C)C[C@@H]1C(=O)N/C(=C\CCCCSC[C@H](N)C(=O)O)C(=O)O`, the Potency entry in experiment [1], in [2], in experiment [3], in experiment [4], in experiment [5] and in experiment [6] was “inactive” throughout. Also, the Potency result in experiment [7], in [8], in experiment [9], in [10], in experiment [11] and in [12] was “inactive” in each case. Also, the Potency entry (in experiment [14]; in experiment [18]; with Aromatase (Homo sapiens)) was “inactive” throughout.

Consider `CC(C)NCC1CCc2cc(CO)c([N+](=O)[O-])cc2N1` (configuration not stated), for which the Potency entry in [1], in experiment [2], in experiment [3], in experiment [4], in experiment [5] and in experiment [6] was “inactive” in each case. Moreover, the Potency entry in [7], in [8], in experiment [9], in experiment [10], in experiment [11] and in experiment [12] was “inactive” in each case. Further, the Potency entry (in [13]; in [14]; in [15]; in experiment [16]; in experiment [17]; with Aromatase (Homo sapiens)) was “inactive” in each case.
